# The supplement of paper PMC3334620
# Over roughly 33,000 sequences, “E-score (-0.5 to 0.5)” has its median near -0.035; the highest 2% begin near 0.35. For the sample, the highest values were picked, then their nearest neighbours and some sequences at random.
# Biological target: T1, Pdr3 (UniProt P33200)
# T1 sequence: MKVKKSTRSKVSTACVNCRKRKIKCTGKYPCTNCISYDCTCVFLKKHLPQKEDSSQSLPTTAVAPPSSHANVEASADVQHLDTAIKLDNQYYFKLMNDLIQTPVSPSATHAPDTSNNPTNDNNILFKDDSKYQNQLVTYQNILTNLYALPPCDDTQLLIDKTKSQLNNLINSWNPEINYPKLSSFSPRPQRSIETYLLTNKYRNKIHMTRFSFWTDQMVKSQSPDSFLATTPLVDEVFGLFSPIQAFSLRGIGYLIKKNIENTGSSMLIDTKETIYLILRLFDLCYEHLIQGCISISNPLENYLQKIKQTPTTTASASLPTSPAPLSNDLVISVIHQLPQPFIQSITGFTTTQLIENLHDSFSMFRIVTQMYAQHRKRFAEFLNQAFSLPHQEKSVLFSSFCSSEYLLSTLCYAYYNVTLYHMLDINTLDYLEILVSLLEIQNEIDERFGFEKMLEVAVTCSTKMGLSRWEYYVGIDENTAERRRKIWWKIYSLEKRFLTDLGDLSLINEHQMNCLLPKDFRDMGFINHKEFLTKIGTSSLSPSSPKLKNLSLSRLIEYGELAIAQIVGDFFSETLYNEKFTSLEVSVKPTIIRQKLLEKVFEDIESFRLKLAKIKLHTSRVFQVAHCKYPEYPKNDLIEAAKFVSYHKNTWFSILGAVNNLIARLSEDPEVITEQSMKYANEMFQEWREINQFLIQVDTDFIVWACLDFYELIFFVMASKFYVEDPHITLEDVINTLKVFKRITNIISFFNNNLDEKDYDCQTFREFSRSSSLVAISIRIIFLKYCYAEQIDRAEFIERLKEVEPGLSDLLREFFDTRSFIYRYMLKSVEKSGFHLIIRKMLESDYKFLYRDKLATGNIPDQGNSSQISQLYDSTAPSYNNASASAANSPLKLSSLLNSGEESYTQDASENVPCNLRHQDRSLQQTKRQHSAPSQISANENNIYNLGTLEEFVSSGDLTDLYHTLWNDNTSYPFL
# Test: PBM E-score (8-mer binding enrichment) (E-score (-0.5 to 0.5)); higher = stronger / more preferred TF binding
# Conditions: protein concentration: 200 nM; construct: GST-full length
# Experimental: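 Universal 'all 10-mer' protein binding microarrays (Agilent AMADID 015681) probed with GST-tagged S. cerevisiae TFs (full-length or DBD) made by in vitro transcription/translation (PURExpress), about 100-200 nM. Bound TF was detected with fluorescent anti-GST. Each ungapped 8-mer (which stands for itself and its reverse complement) is scored by the PBM enrichment score (E-score), a modified Wilcoxon-Mann-Whitney statistic from -0.5 to +0.5, computed with the Universal PBM Analysis Suite. Scale: above 0.35 generally sequence-specific binding.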
row,Sequence,PBM E-score
1,CTGGGAGC,-0.192
2,TCCGGACA,0.447
3,AAGCCGGC,0.366
4,AACGAGAA,-0.0948
5,GCCACGTA,-0.208
6,AGGATATC,-0.0388
7,GGTATTCA,0.0285
8,AATTCGAA,-0.148
9,CACGCGGC,-0.00292
10,CCGGGACC,0.413
11,ACCGGCAC,0.192
12,ATTTTCTA,-0.183
13,CGGAAACC,0.425
14,CTCGGAAC,0.474
15,CCCGCGCC,0.265
16,CTCGCGAC,0.0674
17,GACGTATC,-0.0675
18,CACGGACC,0.378
19,CGGAGCAC,0.297
20,CTGAAGCA,-0.199
21,GCGCCCAC,-0.0118
22,GTTTCTCA,-0.134

row,Sequence,PBM E-score
1,CAGTTCCA,-0.0348
2,GACGGAGC,0.213
3,AGCGTGGG,-0.253
4,ACCAGTCG,-0.0214
5,ATCGGAAC,0.469
6,CACGCGGA,0.38
7,AGAGCATC,-0.0714
8,GTTCCTCA,0.0277
9,GACGGACC,0.33
10,CGGACGGA,0.367
11,AAGCTATT,-0.112
12,ACTGTGAG,-0.0549
13,CTGGAAGA,-0.108
14,AACTGTAG,-0.124
15,CAACGGAA,0.47
16,CCGGACGC,0.33
17,CTCCGGTC,0.328
18,AACGGATG,0.283
19,GCCCCAGC,0.0198
20,CGTTCGAG,-0.0996
21,GAGCATTA,-0.0816
22,AAACGGAA,0.469

row,Sequence,PBM E-score
1,CACGGGCC,0.196
2,CTAAGAAG,-0.0671
3,ACATCCCG,0.415
4,CTTCCGCC,0.336
5,AGAAGGTA,-0.0743
6,CTGGATTC,0.105
7,CAAGGATC,-0.0745
8,ATCTTCCC,0.268
9,GTAACCGA,0.0824
10,ACCGGACC,0.297
11,ATCCCGGG,0.455
12,ACGTTTTA,-0.16
13,GGGTTTGA,-0.0398
14,CAATAGAG,-0.166
15,CTAGTCTC,-0.269
16,CCGGCTTC,0.322
17,ATGAAGGG,-0.171
18,ACGGCTAG,-0.152
19,CGAACTCG,0.17
20,ATTATCCC,0.185
21,CTGGAATA,0.08
22,ACTTTCCG,0.417

row,Sequence,PBM E-score
1,CAGTCTCG,-0.203
2,CCGCCCCG,0.435
3,CCGGGGTC,0.327
4,CGGGATGC,0.311
5,ACGGTTAT,-0.0715
6,CGCAACTA,0.0897
7,AAGACAAA,-0.103
8,ACGGATAG,0.216
9,AGCGGCAC,0.118
10,ATCAAAGC,0.0706
11,TGCCGACA,0.123
12,CCCGCCCA,0.231
13,ATCTGGGG,-0.109
14,CCGGGGCC,0.367
15,GCTTGGTA,-0.168
16,AATCCGGG,0.354
17,CTGCGTGC,-0.0812
18,ACGTAGCT,-0.31
19,GCCACGGA,0.415
20,AAACGGGA,0.352
21,CCGGAGGC,0.292
22,CGGGGTAA,0.267
